Measured values as given in PubChem BioAssay (Tox21).
Values without a mark were called inactive. Records with an inconclusive call do not appear. Where a call stands in place of a potency, no number is given. Active and inactive are the calls of the source. Unless noted, calls follow the shape of the dose curve; as a rule, active = well fitted curve in the direction sought with a large enough effect in the repeat runs; inconclusive = weak or mixed curves; inactive = no such curve, though single readings can be large; an effect the other way counts as inactive or inconclusive.

Key:
[1] = qHTS assay for small molecule agonists of the p53 signaling pathway (AID 651631; calls by dose curve; also: nearly all actives have a fitted effect of over 15% in size)
How it was run: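 HCT-116 cells carrying a beta-lactamase reporter under p53 response elements were dosed with compound for 16 h at 37 °C. LiveBLAzer B/G FRET substrate was then added for 2 h at room temperature, and fluorescence intensity was read to detect pathway agonism.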

[2] = qHTS assay for small molecules that induce genotoxicity in human embryonic kidney cells expressing luciferase-tagged ATAD5 (AID 651632); also: nearly all actives have a fitted effect of over 15% in size
How it was run: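 Test compounds were delivered by pin tool onto HEK293T reporter cells (2,000/well) expressing ATAD5 fused to luciferase. After 16 hr at 37C, 5% CO2, Amplite was added for 30 min at room temperature and luminescence was measured.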

[3] = qHTS assay for small molecule agonists of the p53 signaling pathway - cell viability (AID 651633; calls by dose curve;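 also: p53RE-bla HCT reporter cells with a stable beta-lactamase p53 reporter; series mostly up to about 83 µM; nearly all actives have a fitted effect of over 30% in size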)
How it was run: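 Viability counter-read: CellTiter-Glo luminescence (30 min, room temperature) in the same p53RE-bla plates. These plates had been exposed to compounds for 16 h at 37 C.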

[4] = qHTS assay for small molecules that induce genotoxicity in human embryonic kidney cells expressing luciferase-tagged ATAD5 - cell viability (AID 651634; calls by dose curve; also: nearly all actives have a fitted effect of over 25% in size; also: potency is read from the fitted curve at half-maximal effect)
How it was run: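 Quantitative high-throughput format. HEK293T cells expressing ATAD5 fused to luciferase were plated at 2,000 cells/well and treated 15.5 hr with compound versus DMSO. Viability was determined by fluorescent live-cell protease substrate, 30 min at 37C.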

[5] = qHTS assay for small molecule disruptors of the mitochondrial membrane potential - cell viability (AID 720634; calls by dose curve;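 also: human HepG2 liver cancer cells; series mostly up to about 83 µM; nearly all actives have a fitted effect of over 20% in size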)
How it was run: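 Same-well counter-screen: following the MMP dye addition, CellTiter-Glo was added to 1 hr compound-treated HepG2 cells and luminescence read after 30 min at room temperature.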

[6] = qHTS assay to test for compound auto fluorescence at 535 nm (green) in HepG2 cells (AID 720675)
[7] = qHTS assay to test for compound auto fluorescence at 460 nm (blue) in HEK293 cells (AID 720678)
How it was run: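 HEK293 cells (2,000/well, medium with 10% dialyzed FBS) attached 4-5 hr, then exposed to compound overnight at 37C, 5% CO2. Blue fluorescence read at 405/460 nm, with triamterene as reference fluorophore.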

[8] = qHTS assay to test for compound auto fluorescence at 590 nm (red) in HEK293 cells (AID 720679)
How it was run: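 HEK293 cells (2,000/well, 10% dialyzed FBS) attached 4-5 hr, then dosed with compound or DMSO and incubated overnight at 37C, 5% CO2. Red fluorescence read at 540/590 nm, Rose Bengal sodium as reference fluorophore.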

[9] = qHTS assay to test for compound auto fluorescence at 590 nm (red) in HepG2 cells (AID 720674)
How it was run: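 We screened compounds on adherent HepG2 cells, incubating them for an hour at 37 C in 5% CO2 before reading emission at 590 nm under 540 nm excitation; values reflect equivalence to Rose Bengal sodium fluorescence.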

[10] = qHTS assay for small molecule disruptors of the mitochondrial membrane potential (AID 720635)
How it was run: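 Mitochondrial membrane potential tracked with Mito-MPS dye, red aggregates (ex 540/em 590 nm) against green monomers (ex 490/em 535 nm). Compound treatment 1 hr at 37C, dye 30 min in HepG2.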

Structure (SMILES)	outcome [1]	Potency [2]	outcome [3]	Potency [4]	outcome [5]	outcome [6]	outcome [7]	outcome [8]	outcome [9]	fluorescence, relative to Rose Bengal [9]	fluorescence, % of fluorescein control [6]	fluorescence, % of fluorescent control [8]	fluorescence, % of triamterene [7]	Potency [10]
BrCCCCCBr	inactive	inactive	inactive	inactive	inactive	inactive	inactive	inactive						
O=C(NCCc1c[nH]c2ccccc12)c1cccnc1	inactive	inactive	inactive	inactive	inactive	inactive	inactive	inactive						
O=C(O)C(=O)Cc1ccccc1	inactive	inactive	inactive	inactive	inactive	inactive		inactive	inactive					
FC(F)(F)c1ccccc1-n1ccnc1	inactive	inactive	inactive	inactive	inactive	inactive	inactive	inactive	inactive					
CCc1ccc(C=O)cc1	inactive	inactive	inactive	inactive	inactive	inactive	inactive	inactive	inactive					
Nc1ccc([N+](=O)[O-])c(N)c1	inactive	inactive	inactive	47.3 µM (active)	inactive	inactive	inactive	inactive	inactive					
Cc1ccc(C=O)cc1C	inactive	inactive	inactive	inactive	inactive	inactive	inactive	inactive						
O=C(NCCN1CCOCC1)c1ccc(Cl)cc1	inactive	inactive	inactive	inactive	inactive	inactive	inactive	inactive	inactive					
CCCCCCCCCC(C)=O	inactive	inactive	inactive	inactive	inactive	inactive	inactive	inactive						
CCCCCCCCC1CCC(=O)O1 (stereo unspecified)	inactive	inactive	inactive	inactive	inactive	inactive		inactive						
Brc1ccc(-c2ccccc2)cc1	inactive	inactive	inactive	inactive		inactive	inactive	inactive	inactive					
Cc1ccccc1N=O	inactive	inactive	inactive	inactive	inactive	inactive	inactive	inactive						
CC(C)=CCOC(=O)c1ccccc1	inactive	inactive	inactive	inactive	inactive	inactive		inactive	inactive					
C#CC(C)N(C)C(=O)Nc1ccc(Cl)cc1 (stereo unspecified)	inactive	inactive	inactive	inactive		inactive	inactive	inactive	inactive					
C=C(C)C(=O)OCC(C)(C)COC(=O)C(=C)C	inactive	inactive	inactive	inactive	inactive	inactive	inactive	inactive	inactive					
CC(C)(C)NC(N)=O	inactive	inactive	inactive	inactive		inactive	inactive	inactive	inactive					
CCCCCCN	inactive	inactive	inactive	inactive	inactive	inactive	inactive	inactive	inactive					
CC(=C(CCOC(=O)C(C)C)SSC(CCOC(=O)C(C)C)=C(C)N(C=O)Cc1cnc(C)nc1N)N(C=O)Cc1cnc(C)nc1N	inactive	inactive	inactive	inactive	inactive	inactive	inactive	inactive	inactive					
NCCS	inactive	inactive	inactive	inactive	inactive	inactive		inactive	inactive					
Cc1cc2cc3c(C)cc(=O)oc3c(C)c2o1	inactive	inactive	inactive	inactive	inactive					0.738% [at 18.6 µM]	-0.0056% [at 18.6 µM]	0.0391% [at 18.6 µM]		
OCCCCC(O)CO (stereo unspecified)	inactive	inactive	inactive	inactive	inactive	inactive	inactive	inactive	inactive					
C=CC(OCC)OCC	inactive		inactive	inactive	inactive	inactive	inactive	inactive	inactive					
O=C1c2ccccc2C(=O)C1c1ccccc1	inactive	inactive		inactive	inactive						0.0928% [at 18.6 µM]	0.0127% [at 18.6 µM]	-0.166% [at 18.6 µM]	
CC(C)CC(C)CC(C)CC(C)COC(=O)c1ccccc1C(=O)OCC(C)CC(C)CC(C)CC(C)C (stereo unspecified)	inactive		inactive	inactive	inactive	inactive	inactive	inactive						
O=C1O[C@@H]2[C@@H](O)[C@H](O)O[C@@H]2[C@H]1O	inactive	inactive		inactive	inactive	inactive	inactive	inactive						inactive
On1nnc2ccccc21	inactive		inactive		inactive	inactive	inactive	inactive	inactive					inactive
C[C@@H](O)[C@H]1C(=O)N2C(C(=O)O)=C(SCCN=CN)C[C@H]12	inactive	inactive		inactive	inactive					-0.493% [at 18.6 µM]	-0.19% [at 18.6 µM]	0.0064% [at 18.6 µM]	1.22% [at 18.6 µM]	
